Rac1 act GTP bind: human Rac1 activated mutant GTP binding change | P63000 | GST-Rac1 activated beads, fluorescent GTP binding, flow cytometry; actives lie on both sides; 100% means binding = to untreated wells | percent activity (GTP binding), % at 10 µM | actives 0.11% (n = 190,000);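 active = GTP binding at least 20 percentage points away from the 100% baseline, in either direction, so actives lie on both sides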
Rab7 wt modul: modulators of GTP binding to dog Rab7 wildtype GTPase; AID 758; GST-Rab7 beads, fluorescent GTP binding, flow cytometry; actives lie on both sides; untreated = 100%, excess cold GTP = 0%; actives 0.055% (n = 190,000); GTP binding activity (percent of control), % at 10 µM;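 active = fluorescent GTP binding to Rab7 beads changed by at least 20 points from the 100% baseline, either direction, mostly lower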;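 note: median green fluorescence of bound Bodipy-FL-GTP per Rab7 bead population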
Rac1 wt modul: human Rac1 wildtype GTP binding, inhibitors and activators | P63000 | GTP binding activity (% of control), % at 10 µM | GST-Rac1 beads, fluorescent GTP binding, flow cytometry; actives lie on both sides; 0 = cold GTP competed, 100 = untreated | actives 0.27% (n = 190,000);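 active = GTP binding activity at least 20 points away from the 100% control level, either lower or higher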
Rab2A wt mod: changes GTP binding to wildtype dog Rab2A, up or down; P61105; GST-Rab2 wt beads, Bodipy-GTP binding, flow cytometry; GTP binding activity, % at 10 µM; actives 0.19% (n = 190,000); AID 760;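 active = GTP binding activity at least 20 points away from 100%, either lowered or raised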;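 note: 0% = beads with excess unlabeled GTP and 100% = no-compound control corrected for plate trend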
Cdc42 wt: modulators (inhibitors or activators) of GTP binding to human Cdc42 wildtype | actives 0.2% (n = 190,000) | GST-Cdc42 beads, Bodipy-GTP binding, flow cytometry; actives lie on both sides | P60953 | percent activity (GTP binding), % at 10 µM;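 active = percent activity GTP binding at least 20 points away from the 100% baseline, either down as inhibitor or up as activator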;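 note: median bead fluorescence of bound Bodipy-FL-GTP at 100 nM; 0% = excess unlabeled GTP control and 100% = no compound control; below 100% means less GTP binding so inhibitor and above means activator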
Target sequence (P60953 whole entry, looked up): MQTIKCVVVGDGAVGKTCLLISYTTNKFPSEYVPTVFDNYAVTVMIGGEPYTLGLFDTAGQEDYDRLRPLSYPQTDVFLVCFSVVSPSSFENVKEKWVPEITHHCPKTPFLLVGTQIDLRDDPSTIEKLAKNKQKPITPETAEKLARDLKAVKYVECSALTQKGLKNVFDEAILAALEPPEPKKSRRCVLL
HRas wt GTP: changes GTP binding to wildtype human HRas; AID 759; actives 0.14% (n = 190,000); GTP binding activity, % at 10 µM; GST-Ras wt beads, Bodipy-FL-GTP binding, flow cytometry; actives lie on both sides;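 active = GTP binding activity at least 20% away from the 100% baseline, either lowered as inhibitor or raised as activator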;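 note: 0% = unlabeled GTP competition control and 100% = no-compound control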
Target sequence (P01112 whole entry, looked up): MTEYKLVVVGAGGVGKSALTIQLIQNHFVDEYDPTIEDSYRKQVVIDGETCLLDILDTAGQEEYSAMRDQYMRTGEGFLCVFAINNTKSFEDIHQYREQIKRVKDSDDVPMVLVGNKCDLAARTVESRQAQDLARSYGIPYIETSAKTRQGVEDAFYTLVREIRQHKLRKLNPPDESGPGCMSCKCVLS
Active calls of the source: *; [ ] = another dose, or the depositor's remark. Sampled rows, rich in hits. Any-hit rate of the full collection: about 0.38%.

SMILES | Rac1 act GTP bind | Rab7 wt modul | Rac1 wt modul | Rab2A wt mod | Cdc42 wt | HRas wt GTP
Clc1ccccc1-c1ccc(/C=N/Nc2nncc(-c3ccccc3)n2)o1 | 86.0 | 97.0 | 79.0* | 85.0 | 84.0 | 91.0
Cc1ccc(C)c(N2CCN(C(=O)c3ccc(CS(=O)(=O)c4ccccc4C)o3)CC2)c1 | 83.0 | 93.0 | 87.0 | 87.0 | 89.0 | 89.0
CCn1ccnc1CN(C)Cc1cn[nH]c1-c1ccc(OC)c(F)c1 | 95.0 | 106.0 | 100.0 | 99.0 | 99.0 | 97.0
O=C(O)c1ccccc1CSc1ncccc1C(=O)O | 93.0 | 94.0 | 97.0 | 93.0 | 94.0 | 94.0
CCCCCn1c(SCCc2ccccc2)nc2c1c(=O)[nH]c(=O)n2C | 100.0 | 104.0 | 106.0 | 102.0 | 101.0 | 102.0
CCOC(=O)C1(CCCc2ccccc2)CCN(Cc2cn(CC)nc2C)CC1 | 96.0 | 105.0 | 98.0 | 100.0 | 96.0 | 100.0
CCOC(=O)COc1ccc(Br)cc1/C=C/c1[nH]c(=O)[nH]c(=O)c1[N+](=O)[O-] | 88.0 | 100.0 | 83.0 | 92.0 | 83.0 | 89.0
CNC(=O)COC(=O)c1cc(NC(=O)c2ccco2)c(OC)c(OC)c1 | 87.0 | 87.0 | 83.0 | 80.0 | 78.0* | 81.0
COc1ccc(C(=O)N2CCN(Cc3ccc4c(c3)OCO4)CC2)cc1[N+](=O)[O-] | 95.0 | 97.0 | 94.0 | 97.0 | 96.0 | 94.0
O=c1[nH]c(=O)c2nnc(N/N=C\c3ccc(O)cc3)nc2[nH]1 | 74.0* | 92.0 | 54.0* | 59.0* | 60.0* | 63.0*
Cc1ccc(C(=O)N2CCOCC2)c(F)c1F | 97.0 | 96.0 | 99.0 | 98.0 | 97.0 | 95.0
O=C1/C(=C\c2cccnc2)Sc2ccccc21 | 88.0 | 90.0 | 84.0 | 89.0 | 72.0* | 90.0
COc1cc(/C=C(\C#N)c2nc3ccc(C)cc3[nH]2)cc([N+](=O)[O-])c1O | 85.0 | 84.0 | 70.0* | 77.0* | 78.0* | 83.0
COc1cc2c(C)nc3c(c(C)nn3-c3ccccc3)c2cc1OC | 89.0 | 95.0 | 72.0* | 83.0 | 83.0 | 85.0
O=C(O)CC/C(=C\c1ccc(N2CCCC2)c([N+](=O)[O-])c1)c1nc2ccccc2s1 | 75.0* | 81.0 | 82.0 | 74.0* | 75.0* | 79.0*
Cc1cc(C)n(C(=O)CNC(=O)c2ccc3c(c2)OCCO3)n1 | 33.0* | 20.0* | 29.0* | 32.0* | 34.0* | 38.0*
O=C(Nc1cnn(C23CC4CC(CC(C4)C2)C3)c1)c1cnn2cccnc12 | 117.0 | 117.0 | 138.0*[activator] | 121.0*[activator] | 129.0*[activator] | 123.0*[activator]
CC(C)Sc1nc(-c2ccccc2)cc(=O)[nH]1 | 105.0 | 104.0 | 128.0*[activator] | 109.0 | 115.0 | 110.0
COc1ccccc1Oc1ccccc1C(=O)O | 119.0 | 112.0 | 130.0*[activator] | 116.0 | 122.0*[activator] | 114.0
CN(Cc1ccon1)C(=O)CC1C(=O)NCCN1CC(C)(C)C (configuration not stated) | 98.0 | 106.0 | 105.0 | 99.0 | 100.0 | 104.0
O=C(O)CC/C(=C\c1ccc(N2CCOCC2)c([N+](=O)[O-])c1)c1nc2ccccc2s1 | 72.0* | 80.0 | 82.0 | 74.0* | 71.0* | 77.0*
O=C1C(=O)c2ccc(-c3ccccc3)cc2-c2ccccc21 | 99.0 | 101.0 | 107.0 | 99.0 | 97.0 | 100.0
C=CCn1c(-c2csc(-c3ccc(Cl)cc3)n2)n[nH]c1=S | 101.0 | 105.0 | 120.0*[activator] | 112.0 | 116.0 | 110.0
COc1ccc(CNc2nc3c(c(=O)n(Cc4ccc(Br)cc4)c(=O)n3C)n2C)cc1 | 79.0* | 92.0 | 80.0 | 87.0 | 83.0 | 90.0
Nc1ccc2c(c1)C(=O)C(=O)c1ccccc1-2 | 84.0 | 92.0 | 88.0 | 84.0 | 70.0* | 85.0
O=C(NC1CCCCC1)c1cc([N+](=O)[O-])[nH]n1 | 108.0 | 109.0 | 127.0*[activator] | 109.0 | 111.0 | 111.0
COc1ccc(C(=O)NC(=S)N2CC(C)OC(C)C2)cc1 (configuration not stated) | 98.0 | 93.0 | 137.0*[activator] | 98.0 | 154.0*[activator] | 91.0
O=C(CSc1ccc2nnc(-c3cccc(F)c3)n2n1)N1CCCc2ccccc21 | 89.0 | 95.0 | 79.0* | 89.0 | 88.0 | 87.0
